About 7,900 targets were measured; listed, in parts, are those with a hit and a random draw of the rest. About 0.6% of all pairs of compound and target were hits. A number with no mark means an inactive call.
Key:
Assay in all cases: log2 fold change, soluble protein after heating vs DMSO (PISA); higher = thermal stabilisation; K562 cells, 10 uM, 30 min; active = over 0.2 and 3.5 SD of the protein, either way, in both replicates (recomputed)
[1] = compound: CC[C@@H]1C(=O)N(C)c2cnc(Nc3ccc(C(=O)NC4CCN(C)CC4)cc3OC)nc2N1C1CCCC1
Method in brief: (§1)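 Soluble protein was defined as the supernatant after 21,000xg for 90 min. It came from K562 cells at 2×10^6 cells/mL given 10 μM compound for 30 min, heated in aliquots for 3 min across 48°C-58°C, pooled, and extracted in PBS with 0.5% NP-40 at 4°C, and was quantified by TMTpro 16plex LC-MS/MS with equalised channel sums. Thermal stability against control samples, from duplicates, is reported as log2 fold change.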

volasertib = compound: CC[C@@H]1C(=O)N(C)c2cnc(Nc3ccc(C(=O)N[C@H]4CC[C@H](N5CCN(CC6CC6)CC5)CC4)cc3OC)nc2N1C(C)C [volasertib]
Method in brief: as §1

[2] = compound: CC[C@H](C)N1C=C(C2=C(C=C(C=C21)C3=CN=C(C=C3)N4CCNCC4)C(=O)NCC5=C(C=C(NC5=O)C)C)C
Method in brief: as §1

epoxomicin = compound: CC[C@H](C)[C@@H](C(=O)N[C@@H]([C@@H](C)O)C(=O)N[C@@H](CC(C)C)C(=O)[C@]1(CO1)C)NC(=O)[C@H]([C@@H](C)CC)N(C)C(=O)C [epoxomicin]
Method in brief: as §1

[3] = compound: CCn1c(C(=O)N(C2CC2)C2CC2)cc2c3c(ncn3C)c(Nc3cc(C)n(C)n3)nc21
Method in brief: as §1

[4] = compound: CCn1cc(-c2ccnc3[nH]c(-c4cccc(CN(C)C)c4)cc23)c(-c2ccc(NC(=O)N(C)C)cc2)n1
Method in brief: as §1

[5] = compound: CN(C)CC(=O)Nc1ccc2[nH]c(=O)c3ccccc3c2c1
Method in brief: as §1

rosiglitazone = compound: CN(CCOC1=CC=C(C=C1)C[C@H]2C(=O)NC(=O)S2)C3=CC=CC=N3 (racemic) [rosiglitazone]
Method in brief: as §1

[6] = compound: CN1C2=C(C3=C1C(=O)N(N=C3)CC4=CC(=CC=C4)N)SC(=C2)S(=O)C
Method in brief: as §1

[7] = compound: CN1CCC(CNc2ccc3ncc(-c4cccc(OC(F)(F)F)c4)n3n2)CC1
Method in brief: as §1

UniProt P51948, sequence (P51948 whole entry, looked up): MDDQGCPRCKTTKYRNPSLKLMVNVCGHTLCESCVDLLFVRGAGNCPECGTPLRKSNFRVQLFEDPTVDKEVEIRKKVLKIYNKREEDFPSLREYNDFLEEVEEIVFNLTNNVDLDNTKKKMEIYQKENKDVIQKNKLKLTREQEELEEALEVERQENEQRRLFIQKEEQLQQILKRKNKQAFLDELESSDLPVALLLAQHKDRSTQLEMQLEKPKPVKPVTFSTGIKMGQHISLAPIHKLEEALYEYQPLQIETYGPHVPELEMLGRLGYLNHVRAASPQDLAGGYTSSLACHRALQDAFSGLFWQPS
UniProt Q9NR45, sequence (Q9NR45 whole entry, looked up): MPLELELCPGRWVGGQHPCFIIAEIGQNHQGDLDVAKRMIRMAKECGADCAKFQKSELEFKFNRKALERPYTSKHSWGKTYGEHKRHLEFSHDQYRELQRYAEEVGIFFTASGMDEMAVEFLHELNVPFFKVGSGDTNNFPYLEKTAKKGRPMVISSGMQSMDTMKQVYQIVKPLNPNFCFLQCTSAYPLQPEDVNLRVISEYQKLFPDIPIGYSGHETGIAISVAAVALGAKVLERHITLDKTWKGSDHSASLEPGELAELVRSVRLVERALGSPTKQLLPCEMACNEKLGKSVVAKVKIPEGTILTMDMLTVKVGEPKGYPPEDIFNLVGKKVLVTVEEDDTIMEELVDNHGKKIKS
UniProt Q12769, sequence (Q12769 whole entry, looked up): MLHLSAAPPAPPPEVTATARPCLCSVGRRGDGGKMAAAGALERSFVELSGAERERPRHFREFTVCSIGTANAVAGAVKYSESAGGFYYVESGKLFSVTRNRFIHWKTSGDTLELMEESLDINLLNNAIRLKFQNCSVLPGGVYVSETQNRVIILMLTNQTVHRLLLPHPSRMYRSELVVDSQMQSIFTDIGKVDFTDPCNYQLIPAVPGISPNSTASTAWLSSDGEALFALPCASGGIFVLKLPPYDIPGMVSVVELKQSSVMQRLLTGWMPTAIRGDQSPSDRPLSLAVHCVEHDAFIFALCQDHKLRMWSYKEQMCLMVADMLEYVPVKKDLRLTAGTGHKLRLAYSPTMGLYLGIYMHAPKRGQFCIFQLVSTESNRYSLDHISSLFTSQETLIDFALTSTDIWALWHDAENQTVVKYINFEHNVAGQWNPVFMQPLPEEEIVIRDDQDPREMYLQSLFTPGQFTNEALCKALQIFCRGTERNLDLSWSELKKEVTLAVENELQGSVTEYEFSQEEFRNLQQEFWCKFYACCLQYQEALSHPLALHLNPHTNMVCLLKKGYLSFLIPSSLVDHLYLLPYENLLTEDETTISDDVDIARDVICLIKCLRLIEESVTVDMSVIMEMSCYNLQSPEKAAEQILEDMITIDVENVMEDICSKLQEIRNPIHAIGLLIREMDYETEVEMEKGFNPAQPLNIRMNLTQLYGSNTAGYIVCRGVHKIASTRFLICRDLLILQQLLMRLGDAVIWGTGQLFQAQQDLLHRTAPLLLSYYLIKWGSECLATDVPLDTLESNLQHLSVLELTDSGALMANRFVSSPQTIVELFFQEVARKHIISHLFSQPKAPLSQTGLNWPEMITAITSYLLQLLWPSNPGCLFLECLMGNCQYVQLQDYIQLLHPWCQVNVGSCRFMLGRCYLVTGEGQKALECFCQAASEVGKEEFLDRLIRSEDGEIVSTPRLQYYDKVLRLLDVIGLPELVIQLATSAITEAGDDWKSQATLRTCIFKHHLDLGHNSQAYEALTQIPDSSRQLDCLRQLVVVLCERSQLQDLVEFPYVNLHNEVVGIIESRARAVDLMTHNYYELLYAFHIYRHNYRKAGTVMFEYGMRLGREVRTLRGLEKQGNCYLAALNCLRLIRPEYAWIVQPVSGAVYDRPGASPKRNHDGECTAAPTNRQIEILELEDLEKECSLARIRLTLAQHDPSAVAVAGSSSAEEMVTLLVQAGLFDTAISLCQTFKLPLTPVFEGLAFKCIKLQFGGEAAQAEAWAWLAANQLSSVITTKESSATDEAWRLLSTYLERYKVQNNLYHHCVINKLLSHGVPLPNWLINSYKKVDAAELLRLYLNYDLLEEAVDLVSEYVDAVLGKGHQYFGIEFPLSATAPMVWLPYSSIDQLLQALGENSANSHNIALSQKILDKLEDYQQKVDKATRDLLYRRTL
UniProt Q14149, sequence (Q14149 whole entry, looked up): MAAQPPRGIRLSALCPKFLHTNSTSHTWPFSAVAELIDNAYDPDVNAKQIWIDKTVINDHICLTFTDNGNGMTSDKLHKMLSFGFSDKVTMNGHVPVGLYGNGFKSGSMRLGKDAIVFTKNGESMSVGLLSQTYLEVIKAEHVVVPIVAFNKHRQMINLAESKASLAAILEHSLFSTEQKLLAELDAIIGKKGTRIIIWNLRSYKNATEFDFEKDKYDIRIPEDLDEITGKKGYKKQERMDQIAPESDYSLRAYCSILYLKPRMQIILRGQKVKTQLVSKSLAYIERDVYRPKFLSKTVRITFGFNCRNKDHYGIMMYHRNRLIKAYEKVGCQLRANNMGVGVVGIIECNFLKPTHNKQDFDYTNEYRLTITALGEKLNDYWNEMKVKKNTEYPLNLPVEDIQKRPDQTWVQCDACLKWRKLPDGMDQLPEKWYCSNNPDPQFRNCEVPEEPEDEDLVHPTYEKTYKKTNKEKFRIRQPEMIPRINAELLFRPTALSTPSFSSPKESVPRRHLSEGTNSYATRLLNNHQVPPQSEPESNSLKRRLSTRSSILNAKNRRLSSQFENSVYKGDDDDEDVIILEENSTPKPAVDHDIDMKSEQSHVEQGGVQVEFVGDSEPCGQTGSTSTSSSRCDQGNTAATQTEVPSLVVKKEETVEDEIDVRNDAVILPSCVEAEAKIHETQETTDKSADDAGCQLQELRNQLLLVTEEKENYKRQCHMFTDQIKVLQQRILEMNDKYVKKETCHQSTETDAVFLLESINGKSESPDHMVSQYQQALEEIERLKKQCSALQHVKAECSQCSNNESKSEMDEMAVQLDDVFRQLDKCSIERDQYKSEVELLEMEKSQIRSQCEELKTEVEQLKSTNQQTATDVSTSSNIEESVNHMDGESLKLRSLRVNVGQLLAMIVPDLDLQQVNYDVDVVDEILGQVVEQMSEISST
UniProt Q6VY07, sequence (Q6VY07 whole entry, looked up): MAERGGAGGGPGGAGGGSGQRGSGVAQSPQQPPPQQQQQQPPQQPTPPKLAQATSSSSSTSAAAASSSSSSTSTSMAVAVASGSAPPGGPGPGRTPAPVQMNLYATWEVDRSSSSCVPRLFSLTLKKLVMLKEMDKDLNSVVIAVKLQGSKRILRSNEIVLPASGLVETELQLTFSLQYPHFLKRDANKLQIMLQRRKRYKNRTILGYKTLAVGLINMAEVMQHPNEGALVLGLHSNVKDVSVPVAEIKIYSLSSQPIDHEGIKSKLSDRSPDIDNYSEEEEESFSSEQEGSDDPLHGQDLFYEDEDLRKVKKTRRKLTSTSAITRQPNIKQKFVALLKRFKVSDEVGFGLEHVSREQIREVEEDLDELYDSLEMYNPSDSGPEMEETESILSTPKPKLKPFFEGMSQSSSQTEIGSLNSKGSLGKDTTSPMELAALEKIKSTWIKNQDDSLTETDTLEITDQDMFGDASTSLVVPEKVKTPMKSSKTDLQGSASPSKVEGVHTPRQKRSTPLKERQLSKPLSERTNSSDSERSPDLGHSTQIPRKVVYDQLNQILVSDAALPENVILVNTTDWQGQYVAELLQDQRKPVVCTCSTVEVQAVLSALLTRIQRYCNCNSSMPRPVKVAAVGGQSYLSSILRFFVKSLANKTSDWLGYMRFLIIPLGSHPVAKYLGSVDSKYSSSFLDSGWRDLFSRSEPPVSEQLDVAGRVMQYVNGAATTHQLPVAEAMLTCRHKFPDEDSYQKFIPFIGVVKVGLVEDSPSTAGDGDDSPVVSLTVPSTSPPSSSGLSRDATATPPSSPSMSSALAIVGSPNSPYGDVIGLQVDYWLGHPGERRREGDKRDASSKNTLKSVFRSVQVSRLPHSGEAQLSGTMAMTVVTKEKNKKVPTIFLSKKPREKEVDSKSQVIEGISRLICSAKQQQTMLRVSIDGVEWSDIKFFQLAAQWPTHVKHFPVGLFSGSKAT
UniProt O00483, sequence (O00483 whole entry, looked up): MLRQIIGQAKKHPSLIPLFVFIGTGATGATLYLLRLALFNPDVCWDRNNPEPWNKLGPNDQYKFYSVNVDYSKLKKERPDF
UniProt Q08J23, sequence (Q08J23 whole entry, looked up): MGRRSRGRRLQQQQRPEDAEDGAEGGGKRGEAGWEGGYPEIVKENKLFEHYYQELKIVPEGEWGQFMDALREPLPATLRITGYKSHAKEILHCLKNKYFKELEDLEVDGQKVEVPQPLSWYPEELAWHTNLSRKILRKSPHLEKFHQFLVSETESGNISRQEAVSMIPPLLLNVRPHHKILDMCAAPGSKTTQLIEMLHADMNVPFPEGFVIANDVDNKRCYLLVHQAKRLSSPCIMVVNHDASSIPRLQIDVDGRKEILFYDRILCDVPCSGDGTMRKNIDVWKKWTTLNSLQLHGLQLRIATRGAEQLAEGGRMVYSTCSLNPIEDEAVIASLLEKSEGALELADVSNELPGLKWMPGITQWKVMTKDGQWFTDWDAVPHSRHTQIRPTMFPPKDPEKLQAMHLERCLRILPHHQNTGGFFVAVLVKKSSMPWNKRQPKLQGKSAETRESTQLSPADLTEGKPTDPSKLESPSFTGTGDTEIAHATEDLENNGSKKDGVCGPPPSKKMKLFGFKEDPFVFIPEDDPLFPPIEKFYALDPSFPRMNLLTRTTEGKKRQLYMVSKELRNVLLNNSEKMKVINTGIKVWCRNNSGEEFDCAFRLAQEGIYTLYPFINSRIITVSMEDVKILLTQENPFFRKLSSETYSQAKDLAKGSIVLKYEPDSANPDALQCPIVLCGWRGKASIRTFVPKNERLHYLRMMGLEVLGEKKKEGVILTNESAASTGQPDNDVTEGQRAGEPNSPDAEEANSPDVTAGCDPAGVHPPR
UniProt Q9BRA0, sequence (Q9BRA0 whole entry, looked up): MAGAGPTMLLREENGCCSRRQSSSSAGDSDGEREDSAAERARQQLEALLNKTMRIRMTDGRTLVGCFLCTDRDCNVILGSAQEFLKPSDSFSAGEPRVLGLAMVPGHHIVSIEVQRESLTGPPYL

Target	log2 fold change [1]	log2 fold change (volasertib)	log2 fold change [2]	log2 fold change (epoxomicin)	log2 fold change [3]	log2 fold change [4]	log2 fold change [5]	log2 fold change (rosiglitazone)	log2 fold change [6]	log2 fold change [7]
NTMT1 (UniProt Q9BV86)	-0.047	-0.004	0.051	0.092	0.005	-0.141	0.081	-0.022	-0.037	0.099
NFATC2IP (UniProt Q8NCF5)	-0.09	-0.278 (active)	0.069	-0.052	0.022	0.038	0.048	0.041	-0.008	-0.103
NA, A0A096LPI6	0.023	0.044	-0.056	-0.017	0.042	0.029	-0.002	-0.019	-0.03	0.016
NUP85 (UniProt Q9BW27)	-0.158	-0.561 (active)	-0.008	0.022	-0.024	-0.01	-0.004	0.019	-0.038	-0.045
PACS1 (UniProt Q6VY07)	0	-0.03	0.208	-0.045	-0.025	-0.006	0.006	0.039	0.029	0.014
NAPG (UniProt Q99747)	-0.118	-0.462 (active)	0.072	0.069	-0.05	-0.076	0.048	0.088	0	-0.028
NDUFA4 (UniProt O00483)	0.033	0.042	-0.019	0.369 (active)	0.09	0.019	-0.039	-0.026	0.018	0.101
NSMCE2 (UniProt Q96MF7)	0.072	-0.032	-0.003	-0.089	0.025	0.079	-0.007	0.119	0.059	0.397 (active)
MNAT1 (UniProt P51948)	0.029	-0.027	-0.029	-0.057	-0.006	0.015	0.032	-0.027	-0.011	0.015
MKRN2 (UniProt Q9H000)	-0.08	-0.633 (active)	0.106	-0.068	-0.064	0.193	0.126	0.063	0.152	0.082
NAA38 isoform 2 (UniProt Q9BRA0)	-0.045	-0.017	-0.025	0.029	0.265 (active)	-0.127	-0.026	0.017	-0.095	0.064
NANS (UniProt Q9NR45)	0.015	-0.013	0.032	0.016	0.04	-0.041	0.009	0.032	-0.434 (active)	0.034
MRPL50 (UniProt Q8N5N7)	0.026	-0.029	-0.063	0.094	-0.005	-0.044	0.037	-0.015	-0.043	0.308
MUL1 (UniProt Q969V5)	0.061	0	0.045	0.04	-0.004	0.014	-0.028	0.052	-0.004	-0.115
MRPL47 (UniProt Q9HD33)	0.094	-0.038	0.044	0.061	-0.021	0.235	-0.036	-0.027	0.071	-0.325
NBN (UniProt O60934)	-0.072	-0.219 (active)	0.031	0.073	-0.038	0.002	0.061	0.034	-0.043	-0.116
MYL12B (UniProt O14950)	-0.053	-0.085	0.06	0.052	-0.06	-0.064	0.031	-0.025	-0.078	0.01
MRPS27 isoform 2 (UniProt Q92552)	-0.02	-0.041	0.132	0.052	-0.033	-0.046	0.019	0.05	0.047	-0.001
NFATC3 (UniProt Q12968)	0.038	-0.331	0.073	-0.046	0.065	-0.038	0.049	0.068	0.036	0.039
NUP107 (UniProt P57740)	0.038	-0.182	0.106	-0.053	-0.069	0.169	-0.048	0.057	0.053	0.628 (active)
NGLY1 (UniProt Q96IV0)	-0.07	-0.367 (active)	0.04	-0.071	-0.045	-0.03	0.055	0.01	0.044	-0.116
NA, A0A0B4J2A0	-0.163	-0.036	0.008	0.11	-0.04	-0.055	-0.004	0.049	-0.078	-0.101
MORC3 (UniProt Q14149)	-0.141	-0.509 (active)	0.086	0.125	-0.02	-0.027	0.071	0.084	-0.058	-0.017
NUP160 (UniProt Q12769)	-0.109	-0.62 (active)	0.005	-0.049	-0.01	0.04	0.007	0.03	-0.033	0.014
OTUD6B (UniProt Q8N6M0)	-0.163	-0.435 (active)	0.036	0.094	-0.032	-0.055	0.066	0.09	-0.019	-0.137
NFX1 (UniProt Q12986)	0.029	0.15	-0.001	-0.144	0.029	0.232	-0.216	0.138	0.128	0.197
NOP56 (UniProt O00567)	0.141	0.238	0.034	-0.44	-0.006	0.066	-0.208	-0.079	0.299	0.168
NOSIP (UniProt Q9Y314)	-0.373	-1.06 (active)	0.151	0.104	-0.129	-0.017	0.196	0.052	0.109	0.097
NSUN2 (UniProt Q08J23)	-0.182	-0.286	0.051	-0.044	0.017	-0.044	0.009	0.029	0.025	-0.131
NEDD4 isoform 4 (UniProt P46934)	-0.102	-0.521 (active)	0.008	0.008	0	-0.031	0.015	0.065	-0.01	0.049
